# Source: PubChem BioAssay
# FMDV antiviral – High Throughput Screening for Foot and Mouth Disease Virus Antivirals | FMDV antiviral cell-based qHTS | Potency, µM (titrated, usually from 57.9 µM), most hits filed as inhibitors | 410,000 tested, 1.2% active; calls by dose curve; tested in HEK293T cells; also: read-out not given here; nearly all actives have a fitted effect of over 45% in size
# Lassa entry inh – qHTS for Inhibitors of binding or entry into cells for Lassa Virus | 300,000 tested, 1.2% active | AID 540256, 2011 | Potency, µM (doses to about 37.9 µM), most hits filed as inhibitors | Lassa virus pseudotype entry inhibition, cell reporter; calls by dose curve; tested in HEK293 cells; also: nearly all actives have a fitted effect of over 50% in size
# MARV entry inh – qHTS for inhibitors of binding or entry into cells for Marburg Virus; Marburg virus pseudotyped entry inhibition, cell reporter; Potency, µM (highest dose often 37.8 µM), usual class: inhibitors; 300,000 tested, 1.8% active; AID 540276, 2011; calls by dose curve; tested in HEK293 cells
# HCMV antiviral – qHTS Assay for inhibitors of the human cytomegalovirus (HCMV); HFF cells, HCMV-luciferase reporter, 72 h; hits give low values; activity change, negative = inhibition, % at 57.5 µM; 410,000 tested, 4.5% active; AID 1259415, 2018; in the data active = activity change below about -60%; inconclusive = no clear call, values can overlap the other calls; inactive = above about -39%
#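 Steps: HFFs plated, 16 h 37C; compounds added; HCMV-luciferase added to MOI 1 PFU/cell; 72 h 37C; OneGlo reagent, 5 min room temperature; luminescence read, normalized to controls.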
# HCV inhibitor – qHTS Assay for Inhibitors of Hepatitis C Virus (HCV); Huh7.5.1 HCVcc-Cre infection, luciferase reporter, 44 h; Potency, µM (titrated, usually from 41.8 µM), most hits filed as inhibitors; 340,000 tested, 3.4% active; active = well fitted inhibition curve with a large enough effect; inconclusive = small, poorly fitted or top-dose-only effect, or another doubt; inactive = no such curve, though single readings can be large or run the other way
#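 Cells (1,000/well) were plated 4 h before compound, then infected with HCVcc-Cre virus (~0.5 moi). After 44 h further culture, infection was read as luciferase luminescence following a 15 min substrate incubation at room temperature.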
# Hits are given with their value; 0 = inactive; ? = inconclusive; - = no result given; + = active, no number; ! = not active in a repeat; [ ] = remark or other dose. This is a sample that favours compounds with a hit; in the whole collection about 7.9% have one here.
SMILES,FMDV antiviral,Lassa entry inh,MARV entry inh,HCMV antiviral,HCV inhibitor
O=C(COc1ccc(Cl)cc1Cl)N/N=C/c1ccc[nH]1,0,-,-,0,6.31µM
NC(=S)N/N=C/c1ccc(-c2ccccc2)o1,0,-,-,0,0
Cc1c(/C=N/NC(=O)c2cccs2)c2ccccc2n1Cc1ccccc1Cl,0,4.11µM,2.91µM,-81.0,?
CCCCCCN1C[C@@H](n2cc(COC(=O)c3ccccc3)nn2)[C@H](O)C[C@H]1c1ccccc1,-,0,-,-,-
COc1ccc(/C=C/c2c([N+](=O)[O-])c(=O)n(C)c(=O)n2C)c(OC)c1,?,-,0,0,11.2µM
c1ccc(-n2ncc3c(NCCCN4CCOCC4)ncnc32)cc1,0,?,?,0,0
Cc1ccc(C(=O)N/N=C/c2c(O)ccc3ccccc23)cn1,0,-,-,-97.2,4.47µM
c1ccc2c(c1)ccc1ccccc12,0,-,-,?,0
COc1cc(NC(=O)COc2ccc(-n3cnnn3)cc2)cc(OC)c1OC,?,0,0,0,11.2µM
COC(=O)c1ccc(CSc2nnc(-c3c[nH]c4ccccc34)n2C)o1,0,-,-,0,0
Cn1cccc1/C=N\NC(=O)c1cncc(Br)c1,0,0,?,?,0
Cn1c(/C=C/c2ccc(Cl)cc2Cl)c([N+](=O)[O-])c(=O)n(C)c1=O,31.6µM,-,-,-98.0,?
Cn1c(/N=C/c2c(O)ccc3ccccc23)nc2ccccc21,0,0,0,-84.8,0
COc1cc(-c2nnc(COc3ccc4cc(Br)ccc4c3)o2)cc(OC)c1OC,0,0,?,0,0
O=c1cc(CSc2ccc(Cl)cc2)nc(-c2ccccc2)[nH]1,0,0,0,0,0
COc1ccccc1N1CCN(C(=O)COc2cc(C)cc3oc(=O)cc(C)c23)CC1,?,-,-,0,8.91µM
O=C(c1c[nH]c2ccccc12)C(Cl)c1ccccc1 (stereo not given),?,-,-,-100.1,0
NNC(=O)c1nc(-c2ccccc2)cc(-c2ccccc2)n1,0,-,-,-62.9,0
C=C(C)C(=O)Nc1ccc2c(c1)OCCOCCOCCO2,0,0,11.2µM,0,0
CCOc1ccc(NC(=O)Cn2c(=O)n(CC(=O)NCCc3ccccc3)c(=O)c3sccc32)cc1,0,0,0,?,-
COC(=O)c1ccc(Nc2cc(C)nc(-c3ccccc3O)n2)cc1,0,0,0,0,0
N[C@H](Cc1ccc(N(CCCl)CCCl)cc1)C(=O)O,-,-,5.8µM,-,-
COC(=O)c1ccccc1NC(=O)CSc1nc(C)c(Cl)c(C)c1C#N,0,0,-,0,-
COc1ccc2ccccc2c1/C=N\NC(=O)c1cccnc1,0,?,0,0,?
O=C(N/N=C/c1c(O)ccc2ccccc12)c1ccc(Br)o1,0,?,?,-98.7,3.55µM
SMILES,FMDV antiviral,Lassa entry inh,MARV entry inh,HCMV antiviral,HCV inhibitor
Cc1cccc(NS(=O)(=O)c2c(C(=O)N3CCCC3)c(C)n(C)c2C)c1,0,0,0,+,0
O=C(COc1ccc2ccc(=O)oc2c1)N1CCN(c2ccccc2)CC1,0,0,?,0,0
Brc1ccc(-c2cn3ccccc3n2)s1,0,?,?,0,8.91µM
CCc1sc(NC(=O)C(C)C)nc1-c1ccccc1,0,?,0,-78.0,0
COc1ccc(CNCCC(c2ccc(OC)cc2)c2ccccc2OC)cc1 (stereo not given),0,0,?,?,?
Cc1cccc(OCC(=O)NC(C)C(=O)N/N=C/c2c(OCc3ccccc3)ccc3ccccc23)c1 (stereo not given),0,0,?,-73.5,7.94µM
Cc1ccc(S(=O)(=O)Nc2c(C)nn(C)c2C)cc1,-,0,0,0,0
Cc1ccc(Cn2cc(CCC(=O)NC3CCC(C)CC3)c3ccccc32)cc1 (stereo not given),0,?,-,0,-
COC(=O)c1ccccc1NC(=O)c1sc2nc(C)cc(C)c2c1NC(=O)c1ccccc1OC,0,0,-,0,-
CCOC(=O)C(NC(=O)C(Cc1ccc(N(CCCl)CCCl)cc1)NC(C)=O)C(C)C (stereo not given),0,0,0,0,0
COc1cccc(OCc2nnc(-c3cccs3)o2)c1,-,-,-,-77.3,-
O=C(Nc1ccc2c(c1)OCO2)c1noc2c1CCCC2,0,?,7.08µM,0,0
COc1ccc(OCC(O)CN2CCC(CN3C(=O)c4cccc5cccc(c45)C3=O)CC2)cc1 (stereo not given),0,?,4.47µM,0,?
Cn1nnc(NC(=O)c2ccc3ccccc3c2)n1,0,0,?,0,0
COc1ccccc1NC(=O)CC(C)n1nc(C)cc1C (stereo not given),0,0,-,0,-
Cc1cc(OCC(=O)NCc2cccnc2)c2c3c(c(=O)oc2c1)CCCC3,0,-,-,0,10µM
CCCOc1ccc(Br)cc1CSC(=N)N,?,?,7.3µM,-95.4,?
Cc1ccc2c(c1C)-c1c(ccc(C)c1C)C(=O)C2=O,28.2µM,?,?,-96.3,11.2µM
COc1ccc(C)cc1NC1(c2ccccc2)C(=O)c2ccccc2C1=O,0,0,-,0,-
Cc1ccc(C)c(OCC(O)CN2CCC(CN3C(=O)c4cccc5cccc(c45)C3=O)CC2)c1 (stereo not given),?,?,?,0,?
Cc1cc(NCc2ccccc2Cl)n2cnnc2n1,?,0,0,?,-
CCc1sc(NC(C)=O)nc1-c1ccccc1,0,-,-,0,0
Cc1ccn2c(=O)nc(SCC(=O)Nc3cc(C)on3)nc2c1,0,0,0,0,0
Cc1cc2nc(-c3ccc(SCc4ccc(C#N)cc4)nc3)[nH]c2cc1C,?,?,0,?,11.2µM
O=C(Nc1ccc2c(c1)OCCO2)Nc1ccc2c(c1)OCO2,0,8.91µM,?,0,0
SMILES,FMDV antiviral,Lassa entry inh,MARV entry inh,HCMV antiviral,HCV inhibitor
N[C@H](Cc1ccc(O)c(O)c1)C(=O)O,-,-,15.8µM,-,-
O=C(NCCc1ccccc1)C(c1cccs1)N(C(=O)CCl)c1ccc(Cl)cc1 (stereo not given),35.5µM,17.8µM,?,-99.5,?
CC(Sc1nccn1C)C(=O)Nc1ccccc1C#N (stereo not given),0,0,0,0,-
CCc1nnc(NC(=O)CSc2nc(C)c3c(c2C#N)CCCC3)s1,0,?,?,0,11.2µM
COc1cc(NC(=O)c2noc3c2CC(C)CC3)c(OC)cc1Cl (stereo not given),0,0,-,0,-
COc1ccc(S(=O)(=O)N2C[C@@H](O)COC[C@@H]3O[C@H](CC(=O)NCCCN4CCOCC4)CC[C@H]32)cc1,0,-,-,-74,-
Cc1ccc(S(=O)(=O)NC2=C(N3CCN(Cc4ccccc4)CC3)C(=O)c3ccccc3C2=O)cc1,0,0,0,-65.2,0
Cc1cccc(C(=O)NCC(=O)OCc2cc(=O)n3nc(C4CC4)sc3n2)c1,0,0,-,0,-
Cc1cccc2nc(C(=O)Nc3cccc(C(=O)NC4CC4)c3)cn12,0,-,-,0,0
O=C(NN=Cc1c(O)ccc2ccccc12)c1ccncc1,0,3.16µM,3.16µM,-100.0,?
CCCCCCCCCCCCCCCC[n+]1cccc2ccccc21,?,7.94µM,?,-98.2,4.47µM
Cc1ccc(NC(=O)Cn2c(=O)n(Cc3ccccc3)c(=O)c3sc4ccccc4c32)cc1,0,0,0,0,-
